High-throughput results (PubChem BioAssay)
Sampled rows, rich in hits. Any-hit rate of the full collection: about 1.3%.
Anesthetic bind: qHTS Assay for Identification of Novel General Anesthetics. Ferritin light chain (Equus caballus), P02791. apoferritin/1-aminoanthracene competitive binding, fluorescence. Potency, µM (doses to about 77.5 µM), for inactives: at the highest dose activity change, negative = displacement, actives largely listed as inhibitors. 0.074% of 350,000 active; also: nearly all actives have a fitted effect of over 20% in size
Target sequence (P02791 2-175 limits assumed): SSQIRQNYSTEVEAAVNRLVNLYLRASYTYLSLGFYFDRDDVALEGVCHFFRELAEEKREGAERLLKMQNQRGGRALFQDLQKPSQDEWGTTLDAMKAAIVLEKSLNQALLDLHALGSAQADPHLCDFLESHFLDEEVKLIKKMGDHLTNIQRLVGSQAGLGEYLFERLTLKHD
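Horse-spleen apoferritin (10 uM) in 50% saturated 1-aminoanthracene in PBS was incubated 10 min at room temperature with compound. Fluorescence (ex 380, em 535 nm) was normalized to free and bound 1-AMA, with concentration-response fitted by a four-parameter Hill equation.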
mIDH1 inhibitor: qHTS for Inhibitors of mutant isocitrate dehydrogenase 1 (IDH1): qHTS. IDH1-R132H enzyme, NADPH consumption, diaphorase/resazurin fluorescence. Potency, µM (series often up to 76.6 µM), for inactives: top-dose activity change, negative = inhibition, most hits filed as inhibitors. 0.093% of 390,000 active. AID 602179, 2012; also: nearly all actives have a fitted effect of over 65% in size
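IDH1-R132H (0.5 ug/mL dispensed) in pH 7.5 Tris buffer was preincubated 30 min with compound, then given a substrate mix of 0.016 mM NADPH and 2 mM alpha-KG for 80 min at room temperature; remaining NADPH was read by diaphorase/resazurin fluorescence.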
PKM2 activator: qHTS Assay for Activators of Human Muscle isoform 2 Pyruvate Kinase. purified PKM2, Kinase-Glo ATP luminescence, activation; response scale: 0% is enzyme alone, no compound. Potency, µM (titrated, usually from 57.5 µM), inactives show at the top dose activation, usual class: activators. 0.34% of 260,000 active; also: nearly all actives have a fitted effect of over 55% in size
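ATP formation by purified human PK-M2, quantified via coupled luciferase luminescence after 1 h at room temperature with 0.1 mM ADP and 0.5 mM PEP final.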
rTrxR1 inhibitor: qHTS Assay for Inhibitors of Mammalian Selenoprotein Thioredoxin Reductase 1 (TrxR1): qHTS. Thioredoxin reductase 1, cytoplasmic (Rattus norvegicus), O89049. recombinant rTrxR1, NADPH fluorescence consumption, selenite substrate. Potency, µM (highest dose often 114 µM), without a hit: at the highest dose activity change, negative = inhibition, usual class: inhibitors. 1% of 390,000 active; also: nearly all actives have a fitted effect of over 65% in size
Target sequence (O89049 whole entry, looked up): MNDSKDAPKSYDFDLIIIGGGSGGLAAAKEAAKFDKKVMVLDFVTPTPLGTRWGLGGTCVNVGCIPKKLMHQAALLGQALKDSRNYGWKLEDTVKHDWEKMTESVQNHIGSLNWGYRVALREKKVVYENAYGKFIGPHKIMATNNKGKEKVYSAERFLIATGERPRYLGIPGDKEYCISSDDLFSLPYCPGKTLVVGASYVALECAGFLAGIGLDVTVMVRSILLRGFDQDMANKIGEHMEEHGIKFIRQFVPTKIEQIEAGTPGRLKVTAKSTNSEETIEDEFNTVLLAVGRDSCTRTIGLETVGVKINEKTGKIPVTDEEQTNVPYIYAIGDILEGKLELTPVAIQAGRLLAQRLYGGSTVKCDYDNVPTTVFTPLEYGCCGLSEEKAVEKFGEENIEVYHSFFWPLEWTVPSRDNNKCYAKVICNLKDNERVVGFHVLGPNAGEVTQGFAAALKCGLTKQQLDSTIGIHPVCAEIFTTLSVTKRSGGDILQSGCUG
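Rat TrxR1 (90 nM in the dispensed reagent) was pre-reduced with 400 uM NADPH for 5 min at room temperature, then incubated with compound for 15 min. After 400 uM selenite was added, NADPH fluorescence (Ex 340/Em 450 nm) was followed for 8 min.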
TrxR1 substrate: qHTS Assay for Substrates of Mammalian Selenoprotein Thioredoxin Reductase 1 (TrxR1): qHTS. Potency, µM (highest dose often 114 µM), for the others: top-dose activity change, negative = substrate turnover. 0.01% of 390,000 active. Thioredoxin reductase 1, cytoplasmic (Rattus norvegicus), O89049. purified TrxR1 substrate turnover, NADPH consumption readout. AID 588456, 2011; also: nearly all actives have a fitted effect of over 50% in size
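Rat TrxR1, dispensed at 90 nM, was prereduced with 400 uM NADPH (final) for 5 min at ~22 deg C, then incubated with compound 15 min before 400 uM selenite. A first-read NADPH fluorescence drop versus no-compound background flagged substrates.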
GALK inh: qHTS Assay for Inhibitors of Human Galactokinase (GALK). 0.007% of 270,000 active. AID 1868, 2009. Potency, µM (top dose mostly 57.5 µM), inactives show at the top dose activity change, negative = inhibition, hits mostly inhibitors. Purified GALK, Kinase-Glo residual ATP luminescence
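Luminescence from leftover ATP (Ultra-Glo luciferase/luciferin) served as read-out after a 1 h room-temperature reaction of 5 nM GALK with 35 uM ATP and 100 uM galactose.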
Starred values were filed as active, the others as inactive; i = inactive; ? = inconclusive; · = not tested or not shown; ! = repeats disagree; [ ] = another dose, or the depositor's remark. Calls follow the shape of the dose curve; as a rule, active = well fitted curve in the direction sought with a large enough effect; inconclusive = small, poorly fitted or top-dose-only effect, or another doubt; inactive = no such curve, though single readings can be large; an effect the other way counts as inactive or inconclusive. % is scaled to controls: 0 for no effect and ±100 for the full control effect; potency is read from the fitted curve at half-maximal effect.

SMILES	Anesthetic bind	mIDH1 inhibitor	PKM2 activator	rTrxR1 inhibitor	TrxR1 substrate	GALK inh
COc1ccc2c(c1)CCc1cc(C(=O)O)sc1-2	32%	-9%	-7%	45µM*	i	-2%
COc1cc2c(NC3CCN(C)CC3)nc(N3CCCN(C)CC3)nc2cc1OCCCCN	·	·	·	-18%	53%	·
O=C(O)c1ccccc1SC1CC(=O)N(c2cccc3ccccc23)C1=O (configuration not stated)	29%	2%	?	20µM*	15%	4%
CCCN(c1ccccc1F)S(=O)(=O)c1cc(-c2cc(C)no2)ccc1C	14%	-6%	·	24%[57.1 µM]	5%[57.1 µM]	·
O=[N+]([O-])c1cccc(S(=O)(=O)c2ccc(NCCO)c([N+](=O)[O-])c2)c1	-15%	-9%	16µM*	?	-3%[57.1 µM]	3%
O=C(CC(Nc1ccc(F)cc1)C(=O)O)c1ccccc1 (configuration not stated)	-2%	10%	0%	14µM*	-1%	-1%
COc1ccccc1N=Cc1nc(-c2ccccc2)oc1OC(C)=O	4%	-6%	0%	-35%[57.1 µM]	-8%[57.1 µM]	0%
Cc1ccc(/C=C/C(=O)NCC2COc3ccccc3O2)o1 (configuration not stated)	-14%	-1%	27%	16µM*	5%	3%
Cc1ccc2nc(Cl)c(C3CC(c4ccco4)=NN3S(C)(=O)=O)cc2c1 (configuration not stated)	2%	4%	26%	?	6%	5%
Nc1[nH]c(=S)nc2nnsc12	·	·	·	-6%	0%	·
CCOc1ccc(C(=O)CC(C(=O)O)N2CCN(Cc3ccccc3)CC2)cc1 (configuration not stated)	·	2%	·	16µM*	-9%	·
COc1ccc2c(c1)O/C(=C\c1ccco1)C2=O	-1%	0%	15%	-6%[57.1 µM]	1%[57.1 µM]	·
O=C(COC(=O)/C=C/c1ccco1)NCc1ccccc1	-10%	0%	6%	10%[57.1 µM]	6%[57.1 µM]	-2%
Cc1ccc(N2C(=O)C(Cl)=C(Nc3c(C)n(C)n(-c4ccccc4)c3=O)C2=O)cc1	-13%	-1%	8%	18µM*	8%	0%
O=C(c1ccco1)N1CCN(c2ncnc3scc(-c4ccccc4)c23)CC1	-4%	4%	-14%	-14%	-1%	1%
COc1ccc(-c2onc(C)c2C)cc1S(=O)(=O)N(C)Cc1ccco1	-9%	9%	·	7%[57.1 µM]	-3%[57.1 µM]	·
Cc1ccccc1OCc1nnc(SCc2cc(=O)c3ccc(C)c(C)c3[nH]2)n1C	-12%	-2%	·	10%[57.1 µM]	1%[57.1 µM]	·
COc1cc(/C=C2\SC(=O)N(c3ccc(Cl)cc3)C2=O)cc([N+](=O)[O-])c1O	-16%	0%	19%	-12%[57.1 µM]	-9%[57.1 µM]	0%
O=C(CSc1nnc(SCc2ccccc2)s1)N/N=C/c1c[nH]c2ccccc12	?	12%	?	25%[57.1 µM]	4%[57.1 µM]	5%
O=c1c(O)c(-c2ccc(O)cc2O)oc2cc(O)cc(O)c12	8%	·	6%	7.1µM*	9%[57.1 µM]	·
COc1ccc(COC(=O)N/N=C2/C[C@@H](O)[C@@H](O)[C@@H]3[C@@H]4C(=O)N(C(C)(C)C)C(=O)[C@H]4CC[C@@H]23)cc1	-4%[15.3 µM]	·	·	·	·	·
CN(C)c1ccc(/C=C/c2c3c(nc4ccccc24)CCCC3)cc1	·	·	·	5%	-3%	·
O=Cc1ccnc2ccccc12	·	·	·	6%	-4%	·
CC(=O)c1ccc(NC(=S)Nc2cccc3cnccc23)cc1	-11%	3%	12%	22µM*	-8%	?
O=C(NCc1cccnc1)/C(=C\c1ccc(-c2ccc(Br)cc2)o1)S(=O)(=O)c1ccccc1	-3%	-24%	24%	32µM*	4%	-1%
SMILES	Anesthetic bind	mIDH1 inhibitor	PKM2 activator	rTrxR1 inhibitor	TrxR1 substrate	GALK inh
COc1ccc(CCNC(=O)C(=O)Nc2ccc(C)cc2)cc1OC	3%	-6%	·	36%[57.1 µM]	1%[57.1 µM]	·
Cc1nnc(Sc2cc(NCCO)c([N+](=O)[O-])c3nonc23)s1	-15%	7%	20%	0.32µM*	-5%	-2%
O=C(NC(=S)NC1C2CC3CC(C2)CC1C3)c1ccccc1 (configuration not stated)	?	0%	-8%	50µM*	5%	-5%
O=c1[nH]c2cc3c(cc2cc1CN(Cc1cccs1)Cc1nnnn1Cc1ccco1)OCCO3	-6%	-12%	?	16µM*	27%	-3%
COc1ccc(C(=O)N2CCC(n3c(C)nc4cc(F)ccc43)CC2)cc1	-17%	-2%	11µM*	10%	0%	0%
CCc1cc(C(=O)c2ccc(C)cc2)c(NC(=O)CCl)s1	-9%	-8%	1%	32µM*	-8%	-1%
Cc1cc2nn(-c3ccc(F)cc3)nc2cc1NC(=O)c1ccc(OC(C)C)cc1	1%	-1%	·	89µM*	93%	·
O=C(O)Cc1csc(Nc2cccc(Cl)c2)n1	10µM*	6%	10%	42%[0.457 µM]	2%	0%
O=C(C[n+]1c(Cl)cc(Cl)c2ccccc21)c1ccccc1	·	·	·	71µM*	5%	·
CCCCCCCCNS(=O)(=O)CCNC1CC1	·	-1%	·	45µM*	-5%	·
CCCCc1cc(=O)oc2c(CN3CCCC3)c(O)c(Cl)cc12	560%	1%	-3%	?	i	0%
COc1ccc(Nc2ncnc3c2cnn3Cc2ccc(C)cc2)cc1	?	0%	4%	-4%[57.1 µM]	-9%[57.1 µM]	0%
C=C(C)C(=O)N1CC2(CC(c3cccc(NC(=O)/C=C\C=C/C)c3)=NO2)C[C@H]1C(N)=O (some centres not stated)	2%	-8%	?	20µM*	2%	-2%
